Experimental data published in ChEMBL document CHEMBL4513216, “Probing the Open Global Health Chemical Diversity Library for Multistage-Active Starting Points for Next-Generation Antimalarials” (ACS Infect Dis, 2020).
Among all 69,000 compounds or so, about 8,600 (12%) showed an effect of 50% or more. The list comes from a sample in which strong results are over-represented; it also holds similar structures and randomly drawn compounds.

Tested on: Plasmodium berghei
Test: Screen against P. berghei liver stage (PbLuc), transformed with Luciferase, at 10uM
Type: functional, HepG2
Conditions: tested at 10 uM

| Compound | INHIBITION [%] |
| --- | --- |
| COCC(=O)N1CCC2(CC(=O)N(c3cccc(F)c3)C2)C1 (stereo not drawn) | 63.1 |
| CN(C)c1ccc2c(c1)CN(C(=O)c1ccco1)C2c1cnco1 (stereo not drawn) | -0.554 |
| O=C(Nc1cccc(CNCc2ccccn2)c1)C1CCCC1 | -0.65 |
| Cc1ccc(CN(Cc2cc(C)no2)C2CC2)cc1 | 53.2 |
| C[C@H]1C[C@@H]2CCN(C(=O)c3ccccn3)C[C@H]2O1 | -0.813 |
| CC(=O)N1CCCn2nc(CNS(=O)(=O)N3CCC(C)CC3)cc2C1 | 15.7 |
| CCC(=O)Nc1ccc2c(ccn2CC(=O)N(CC)CC)c1 | 8.4 |
| CCCS(=O)(=O)N1CCC2(CC1)CCn1c(-c3cnn(C)c3)cnc12 | 85.4 |
| Cc1ccc(CN(Cc2ccccn2)C2CC(C)(C)NC(C)(C)C2)s1 | 37 |
| Cc1cc(N(C)C)nc(N(C)Cc2csc(C)n2)n1 | -3.35 |
| CC(c1nc(-c2cccnc2)no1)N(C)CCCOc1ccccc1 (stereo not drawn) | 18.5 |
| Cc1nc[nH]c1CN1CCc2nc3scc(C)c3c(=O)n2CC1 | 26.8 |
| CC(=O)N1CC(C)CN(C(=O)c2cccnc2C)c2ccccc21 (stereo not drawn) | -9.8 |
| O=C(Nc1ccnc(OC2CCOC2)c1)c1ccccc1Cl (stereo not drawn) | 65.3 |
| c1csc(CN2CCCC3(COCCN(Cc4c[nH]nn4)C3)C2)c1 (stereo not drawn) | 31.7 |
| Cc1cccc(-n2cc3nc(N4CCC(C)CC4)[nH]cc-3c2=O)c1 | 23.4 |
| CC(C)C(=O)N(C)Cc1nc(N2CCCC2)ncc1-c1ccncc1 | 11.235 |
| Cc1csc(N2CCN(C3CCc4ccccc4C3)CC2)n1 (stereo not drawn) | 53 |
| CN(C)C[C@]12COC[C@H]1CN(Cc1ccc3c(c1)OCO3)C2 | 28.5 |
| CCNC(=O)[C@@H]1C[C@@H](N)CN1Cc1ccc(-c2ccccc2C#N)o1 | 23.9 |
| CCN(CC)C(=O)CCCNC(=O)c1csc(NC2CC2)n1 | 28 |
| O=C(C1CCCC1)N1C[C@@H](c2ccsc2)[C@@H]2CN(C3CCCC3)CC[C@@H]21 | 45.2 |
| c1ccc(-c2nn3c(CN4CCOCC4)nnc3s2)nc1 | 25.9 |
| O=C(c1cccnc1O)N1CCOC(Cc2cccc(C(F)(F)F)c2)C1 (stereo not drawn) | 31.7 |
| O=C(CCCN1CCCCC1)NC(C(=O)O)c1cccc(F)c1 (stereo not drawn) | -20 |

| Compound | INHIBITION [%] |
| --- | --- |
| Cc1ccc(-c2ccc(C(=O)NCCS(N)(=O)=O)c(F)c2)cc1 | 55.4 |
| CCn1nnc(NCc2cc(Br)cc(Br)c2OC)n1 | 61.1 |
| Cc1ccc(CN2C[C@@H]3[C@@H](C(=O)NCC(C)C)CCS(=O)(=O)[C@@H]3C2)cc1 | -36.9 |
| c1cnnc(N2CCCC2CNc2cnc3ccccc3n2)c1 (stereo not drawn) | 7.08 |
| CC(=O)Nc1nc(C2CCN(C(C)C)CC2)cs1 | 23.4 |
| Cn1nc(CNC(=O)C2CC2)cc1C1CC1 | -62.4 |
| CN(C)C1COC2(CCN(S(=O)(=O)c3ccc(F)cc3)CC2)C1 (stereo not drawn) | 57.5 |
| CC(C)Cc1cc(CNC(=O)c2cccc3c2OCC3)no1 | 52.6 |
| C[C@@H]1CN(c2ccc(Cl)cn2)C[C@]1(C)O | 4.161 |
| CC(Cn1cccn1)NC(=O)c1ccsc1 (stereo not drawn) | 15.7 |
| CN1CC(c2ccccc2)CC12CCN(C(=O)c1cccnc1)CC2 (stereo not drawn) | 51.2 |
| CN(C)Cc1nnc(C2CCN(c3ncccn3)CC2)n1C1CC1 | -12.1 |
| Cc1cnn(CCC(=O)N2C[C@@H]3CC[C@H]2CN(CC(=O)N(C)C)C3)c1 | 38.5 |
| CCc1nnc2n1CC(CNCc1nnc(C(C)(C)C)o1)CC2 (stereo not drawn) | 14.9 |
| O=C(C1CCOCC1)N1CCO[C@H]2[C@H](OCC3CC3)CC[C@@H]21 | -37.4 |
| COc1ccccc1CN1C[C@@H]2COC[C@]2(COc2cccnc2)C1 | -8.94 |
| CC(c1ccncn1)N(C)Cc1cc(O)c2cc(F)ccc2n1 (stereo not drawn) | 28.3 |
| CC(C)(C)CN1CC(O)CN(C(=O)c2cccc(C(F)(F)F)c2)CC1=O (stereo not drawn) | 60.8 |
| CN1CCCN(C(=O)NCCNc2ncccn2)CC1 | 16.8 |
| Cc1cc(C)nc(C2CCCN2c2ccnc(C)n2)n1 (stereo not drawn) | 7.52 |
| COc1ccnc(N2CCN(C(=O)c3cc(C4CC4)[nH]n3)CC2)n1 | 25.1 |
| COCCN1C[C@@H]2[C@@H](OC)CCN(Cc3cccs3)[C@@H]2C1 | 16.8 |
| c1cc(C2CCCN2CC2CCCCC2)n[nH]1 (stereo not drawn) | -12.3 |
| O=C1CSC(c2ccccc2)c2c(n(C3CCOCC3)[nH]c2=O)N1 (stereo not drawn) | 32.2 |
| CN1CCO[C@@H]2CN(C(=O)Cc3cccs3)CC[C@@H]2C1 | 26.7 |

| Compound | INHIBITION [%] |
| --- | --- |
| Cc1cc(C)nc(N2CC=C[C@@H]2C(=O)NCc2ccc3c(c2)OCO3)n1 | 4.41 |
| Cc1nc(C2CCCN(C(=O)CCn3ccccc3=O)C2)no1 (stereo not drawn) | 29.7 |
| Cc1nc(CN(C)C2CCCN(Cc3noc(C4CC4)n3)C2)oc1C (stereo not drawn) | 40.2 |
| COc1ccccc1N1CCN(Cc2ncc(C)c(OC)c2C)CC1=O | 37.4 |
| CCC(CC)C(=O)Nc1ccc2oc(=O)n(CCN(C)C)c2c1 | 50.8 |
| COc1cccc(OCCc2nnc(NC(C)=O)s2)c1 | -8.9 |
| COc1ccc(Cn2cc(C(C)O)nn2)cc1 (stereo not drawn) | 19.9 |
| CC(C)c1nncn1CCNC(=O)c1c(O)cc(F)cc1F | 8.86 |
| CC(C)=CCC/C(C)=C/CN1CCN(C)C2(CCNC(=O)CC2)C1 (stereo not drawn) | 67.5 |
| Cc1cccc(CSc2nnc(C)n2CC(N)=O)c1 | 57.7 |
| CCCn1ccnc1CN1CCCC1c1cccc(-n2ccnc2)n1 (stereo not drawn) | 42.4 |
| O=C(c1cnccn1)N1C[C@@H]2[C@@H](C1)OCC(=O)N2CC1CCCC1 | 91.9 |
| N#Cc1cccc(NC(=O)N2CCC3(CCC(=O)N(C4CC4)C3)CC2)c1 | 19.5 |
| CN1CCN(CC2CC2)C(=O)c2cnc(N3CCCC3)nc21 | 11 |
| CNc1cncc(C2CCCN2Cc2ccn(C)n2)n1 (stereo not drawn) | 51.5 |
| CC(C)N1CC[C@H]2[C@H](C[C@@H](Cn3cccn3)N2c2nccs2)C1 | 54.4 |
| CCN1CCCC2(CCN(Cc3nnc(C4CC4)o3)C2)C1=O (stereo not drawn) | -9.18 |
| CCOCCN1Cc2cnn(C)c2C(COCC)C1 (stereo not drawn) | 42.7 |
| CC(=O)N1CCC(c2n[nH]cc2-c2ccnc(N)c2)C1 (stereo not drawn) | 37.5 |
| Cc1ccccc1CN1CCC(c2nn(CCN)c3nccnc23)C1 (stereo not drawn) | 43.6 |
| CCN1CCOCC2(CCCN(C(=O)c3cnccn3)C2)C1 (stereo not drawn) | -8.51 |
| O=C(C1CC1)N1C[C@H]2CNC[C@@]2(C(=O)NCCCc2ccccc2)C1 | 32.5 |
| O=C(NCc1cccnc1)C1CC(=O)N(CC2CC2)C1 (stereo not drawn) | 37 |
